# Screening results (PubChem)
# FEN1 inhibitor – blocks human flap endonuclease 1 | Recombinant FEN1 flap cleavage, fluorescence, 15 min | Potency, µM (highest dose often 114 µM), for the others: at the top dose activity change, negative = inhibition, usual class: inhibitors | actives 0.35% (n = 390,000); also: potency is read from the fitted curve at half-maximal effect; nearly all actives have a fitted effect of over 65% in size
#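 Steps: FEN1 (10 nM) dispensed; compound added by pin tool; 15 min at room temperature; substrate added to 50 nM final; reads at 0 min and 15 min; data normalized and fitted (four-parameter Hill).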
# PI5P4K alpha inh – blocks human PI5P4K alpha kinase activity; P48426; PI5P4Kalpha enzyme, ADP-Glo luminescence, 60 min; stronger effect = lower value; max response, %; actives 1.2% (n = 330,000); AID 652105; active = max response of -50% or lower; inconclusive = between -30% and -50%; inactive = -30% or higher; also: value at the top dose of about 77 µM
#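 Reactions run in 0.038 M HEPES pH 7.4, 0.28 mM EGTA, 0.1% CHAPS and 5% DMSO, with PI5P4Kalpha, substrate, compound and 5 microM ATP final, one hour at room temperature. Readout is ADP-Glo luminescence.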
# BLM helicase inh – inhibitors of human Bloom syndrome helicase BLM; Potency, µM (titrated, usually from 56.1 µM), without a hit: at the highest dose activity change, negative = inhibition, most hits filed as inhibitors; P54132; AID 2528; recombinant BLM DNA unwinding, fluorescence dequenching; actives 0.2% (n = 350,000);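 also: potency is read from the fitted curve at half-maximal effect; plate controls were vehicle for no effect and no enzyme for full effect; nearly all actives have a fitted effect of over 35% in size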
# APEX1 inh – APE1 (human) endonuclease inhibition. Potency, µM (titrated, usually from 65.8 µM), without a hit: at the top dose activity change, negative = inhibition, usual class: inhibitors. actives 0.35% (n = 350,000). recombinant APE1, TAMRA/BHQ-2 abasic DNA cleavage fluorescence. AID 2517. P27695;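 also: potency is read from the fitted curve at half-maximal effect; plate controls were vehicle for no effect and reference inhibitor for full effect; nearly all actives have a fitted effect of over 55% in size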
#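 Quantitative HTS: incision of a TAMRA/BHQ-2 double-stranded substrate bearing a tetrahydrofuran abasic site by 0.75 nM APE1 raises fluorescence. Substrate 50 nM final, added after 15 min compound preincubation at room temperature; progress as third-minus-first kinetic read difference.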
# GCN5L2 inh – inhibitors of human GCN5L2 histone acetyltransferase. actives 0.21% (n = 390,000). GCN5L2 HAT assay, ThioGlo1 CoA-SH fluorescence. Q92830. Potency, µM (doses to about 58.9 µM), without a hit: at the top dose activity change, negative = inhibition, most hits filed as inhibitors. AID 504327; also: potency is read from the fitted curve at half-maximal effect
#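 ThioGlo1-coupled HAT assay: 20nM GCN5L2, 70uM acetyl-CoA, 75uM H3(1-25) peptide, pH 7.5. Fluorescence read at 340/540nm at start and after 20 min at room temperature.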
# RECQ1 inh-1 – blocks DNA unwinding by human RECQ1; P46063; RECQ1 DNA unwinding, red fluorescence kinetic read; Potency, µM (titrated, usually from 57.3 µM), for inactives: at the top dose activity, negative = inhibition, most hits filed as inhibitors; actives 0.54% (n = 240,000); AID 2549;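 also: potency is read from the fitted curve at half-maximal effect; plate controls were vehicle for no effect and no enzyme for full effect; nearly all actives have a fitted effect of over 30% in size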
#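 50 nM RECQ1T1 preincubated 15 min with compound in Tris pH 8.0 buffer with MgCl2, DTT, Tween-20 and 2.5 ug/ml poly(dI-dC); started with 200 nM TAMRA/BHQ-2 forked duplex and 2 mM ATP. Unwinding read as fluorescence (525/598 nm), two reads 2 h apart.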
# RECQ1 conf – confirmation of human RECQ1 helicase inhibitors. shares compounds with RECQ1 inh-1. RECQ1 helicase DNA unwinding, fluorescence. Potency, µM (doses to about 229 µM), for the others: at the highest dose activity change, negative = inhibition, actives largely listed as inhibitors. actives 28% (n = 610); also: potency is read from the fitted curve at half-maximal effect; nearly all actives have a fitted effect of over 45% in size
# ADP FP counter – displaces ADP in a fluorescence polarization counter-screen for RECQ1 hits; shares compounds with RECQ1 inh-1; ADP fluorescence polarization displacement counterscreen; Potency, µM (top dose mostly 228 µM), without a hit: at the highest dose activity change, negative = inhibition, usual class: inhibitors; actives 27% (n = 530); AID 2711; also: potency is read from the fitted curve at half-maximal effect; nearly all actives have a fitted effect of over 45% in size
# RECQ1 inh-2 – RECQ1 helicase inhibition confirmed, round 2. shares compounds with RECQ1 inh-1. recombinant RECQ1 DNA unwinding, red fluorescence. Potency, µM (series often up to 119 µM), for the others: at the highest dose activity, negative = inhibition, most hits filed as inhibitors. actives 15% (n = 1,100). AID 504841; also: potency is read from the fitted curve at half-maximal effect; nearly all actives have a fitted effect of over 50% in size
# Numbers without * were called inactive; i = inactive; u = inconclusive; x = no result shown; ! = repeats disagree; [ ] = dose if it differs, or a comment. Most compounds without a hit are left out; they make up all but 1.5% or so of the library. Unless noted, calls follow the shape of the dose curve; as a rule, active = well fitted curve in the direction sought with a large enough effect; inconclusive = small, poorly fitted or top-dose-only effect, or another doubt; inactive = no such curve, though single readings can be large; an effect the other way counts as inactive or inconclusive. Unless noted, % is scaled to controls: 0 for no effect and ±100 for the full control effect.
SMILES,FEN1 inhibitor,PI5P4K alpha inh,BLM helicase inh,APEX1 inh,GCN5L2 inh,RECQ1 inh-1,RECQ1 inh-2,others
Cn1c(C(=O)O)c(CC(=O)NCC2COc3ccccc3O2)c2ccccc21 (stereo not drawn),-2%,-3,0%,-2%,-6%,-1%,x,RECQ1 conf=2%;ADP FP counter=1%
Cc1c(CCOC(=O)c2ccc(N3CCOCC3)c([N+](=O)[O-])c2)sc[n+]1CC#N,-19%,1,-1%,12%,-4%,u,u,
COc1ccc(/C=N/NC(=O)c2nn(-c3ccccc3)c(=O)c3c(N)scc23)cc1,-2%,x,-10%,u,u,25µM*,x,RECQ1 conf=22%[114 µM];ADP FP counter=u
CN(C)c1c(Cl)cc(/C=C2\C=Cc3ccccc32)cc1Cl,-21%,x,x,x,x,x,x,
C[C@H](NC(=O)c1nc[nH]c1C(=O)N[C@@H](Cc1ccccc1)C(=O)OCc1ccccc1)c1ccccc1,-24%,4,-15%,-7%,-11%,40µM*,-24%,
N#CCCCS(=O)(=O)c1nnnn1-c1ccc(F)cc1Br,x,x,4%,3%,x,-1%,x,
Cn1ncc([N+](=O)[O-])c1C(=O)Nc1ccc(-c2nc3ccccc3[nH]2)cc1,-1%,x,-6%,-3%,-13%,u,x,
COc1ccc(Cn2cccc(NC(=O)Nc3cccc(OC)c3)c2=O)cc1,-5%,1,-11%,-1%,-9%,u,-17%,
Cc1ccc(NC(=O)c2ccc(OCc3c(C)noc3C)cc2)cc1,x,x,-1%,-9%,0%,10%,x,RECQ1 conf=4%;ADP FP counter=50µM*
Cc1ccc(S(=O)(=O)N2CCN(c3cc(-c4cccs4)nc4ccccc34)CC2)cc1,1%,x,x,x,x,x,x,
Cc1c(C(=O)O)sc2nc(CSc3nnc(-c4ccc(F)cc4)n3C)[nH]c(=O)c12,-7%,u,-3%,12%,-6%,i,x,
O=C(CCc1ccc(O)cc1)c1c(O)cc(O)cc1O,u,-69*,-15%,-6%,-12%,13µM*!,-13%,
CC(=O)Nc1nc2cc(C(N)=O)ccc2s1,-3%,-14,x,5%,-4%,x,x,
C=CCn1c(SCC(=O)NCc2ccccc2)nnc1-c1ccccc1O,-5%,0,-6%,-5%,-3%,-2%,x,RECQ1 conf=-3%;ADP FP counter=4%
CCN(CC)c1nc(C#N)nc(N2CCOCC2)n1,-5%,x,x,x,x,x,x,
Oc1ccccc1-c1nnc(SCCN2CCOCC2)n1Cc1ccccc1,-14%,1,0%,-1%,-6%,1.6µM*,u,RECQ1 conf=8%[114 µM];ADP FP counter=-10%[91.9 µM]
CC1(C)CC2CC(C)(CN2S(=O)(=O)c2ccc(C(=O)Nc3cccc(S(=O)(=O)N4CCOCC4)c3)cc2)C1 (stereo not drawn),1%,12,-8%,-1%,-5%,-2%,x,RECQ1 conf=-12%;ADP FP counter=1%
Cc1cc(-n2c(C)cc(C(=O)CSc3[nH]c(=O)cc(C(F)(F)F)c3C#N)c2C)no1,12%,-4,x,38%,1%,x,x,
CN(c1ccc(F)cc1)S(=O)(=O)c1ccc(Cl)c(C(=O)Nc2ccc3c(c2)CCC3)c1,3%,-1,-2%,10%,-11%,32µM*,-16%,
CN1/C(=C\C(=O)COC(=O)CNC(=O)c2ccc3ccccc3c2)C(C)(C)c2ccccc21,-33%,-14,-7%,6%,-9%,35µM*,56µM*,
CCCCCN(CCCCC)C(=O)[C@H](CCC(=O)O)NC(=O)[C@H](Cc1ccc(OP(=O)(O)O)cc1)NC(C)=O,x,x,1%,-2%,3%,-16%,x,
Cc1cc(O)c2c(c1)OC1(C)CCC3C(C)(C)CCCC34COC2C14 (stereo not drawn),x,x,-10%,x,-16%,x,x,
Cc1ccc(NC(=O)CN2C(=O)S/C(=C\c3cc(C)n(-c4ccc(C(=O)O)cc4)c3C)C2=O)cc1,u,u,-10%,4%,-7%,u,u,
O=C(O)CCC/C=C\C[C@@H]1C(/C=C/[C@@H](O)COc2cccc(C(F)(F)F)c2)[C@@H](O)C[C@@H]1O (stereo partly drawn),x,x,x,11%,15%,4%,x,
COc1ccccc1N1C(=O)CC(N2CCc3ccccc32)C1=O (stereo not drawn),-7%,-18,-4%,u,-21%,u,-5%,
SMILES,FEN1 inhibitor,PI5P4K alpha inh,BLM helicase inh,APEX1 inh,GCN5L2 inh,RECQ1 inh-1,RECQ1 inh-2,others
O=[N+]([O-])c1ccc(Sc2cccc[n+]2[O-])c2nonc12,22µM*,-53*,u,u,16µM*,u,25µM*,
COc1ccc(CN2CCC(=O)N([C@H](CO)c3ccccc3)CC2)cc1OC,-2%,2,3%,14%,-2%,x,x,
Cc1ccc(NCc2nnc(SCC(=O)O)n2Cc2ccccc2)cc1Cl,-7%,-4,0%,-3%,-3%,22%,x,RECQ1 conf=8%;ADP FP counter=3%
C=CCn1c(COc2ccccc2)nnc1SCc1ccc(C#N)cc1,0%,-3,2%,u,-12%,-1%,x,
Cc1ccc(OCC(=O)O)c(O)c1,3%,-4,x,x,x,x,x,
COc1cc2nc(N3CCCN(C)CC3)nc(OC3CCN(C)CC3)c2cc1OC,-27%,x,x,x,x,x,x,
